Assay results from the supplement of paper PMC4466140.

B1: unnamed (peptide)
chain: TSFKGRPKPPKTLKH

Target: AgAbp1
Assay: SPOT peptide array binding signal intensity (averaged, normalized) (arbitrary units (background-subtracted, floor 0; scale differs between SH3 domains)); higher = stronger binding of the SH3 domain to the peptide
Summary of the method: (§1)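 Four yeast species supplied the SH3 domains, which were expressed as GST fusions in E. coli BL21(DE3) and purified on glutathione Sepharose. Incubation with cellulose membranes carrying synthetic 15-mer peptides, cysteines exchanged for serines, ran overnight at 4°C at 10 μg/ml in TBS-based blocking buffer. Binding signal is reported as normalized, background-subtracted spot intensity averaged over replicates, in arbitrary units not shared between domains.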

Question: With B1 as the binder, how does the “SPOT peptide array binding signal intensity” value read?
Answer: 590

Target: AgBbc1
Assay: as above
Summary of the method: as §1

Question: With B1 as the binder, how does the “SPOT peptide array binding signal intensity” value read?
Answer: 17.8

Target: AgBem1-D1
Assay: as above
Summary of the method: as §1

Question: Which “SPOT peptide array binding signal intensity” value does the source give for B1 here?
Answer: ≤ 0

Target: AgBzz1-D1
Assay: as above
Summary of the method: as §1

Question: B1 was tested. Which “SPOT peptide array binding signal intensity” value did it give?
Answer: ≤ 0

Target: AgBzz1-D2
Assay: as above
Summary of the method: as §1

Question: How did the “SPOT peptide array binding signal intensity” value turn out when B1 was run?
Answer: 28

Target: AgCyk3
Assay: as above
Summary of the method: as §1

Question: Which “SPOT peptide array binding signal intensity” value does the source give for B1 here?
Answer: ≤ 0

Target: AgFus1
Assay: as above
Summary of the method: as §1

Question: With B1 as the binder, how does the “SPOT peptide array binding signal intensity” value read?
Answer: 3

Target: AgHof1
Assay: as above
Summary of the method: as §1

Question: B1 was tested. Which “SPOT peptide array binding signal intensity” value did it give?
Answer: 22.5

Target: AgHse1
Assay: as above
Summary of the method: as §1

Question: How did the “SPOT peptide array binding signal intensity” value turn out when B1 was run?
Answer: 65.5

Target: AgLsb1
Assay: as above
Summary of the method: as §1

Question: With B1 as the binder, how does the “SPOT peptide array binding signal intensity” value read?
Answer: ≤ 0

Target: AgLsb4
Assay: as above
Summary of the method: as §1

Question: B1 was tested. Which “SPOT peptide array binding signal intensity” value did it give?
Answer: 20

Target: AgMyo5
Assay: as above
Summary of the method: as §1

Question: How did the “SPOT peptide array binding signal intensity” value turn out when B1 was run?
Answer: 1.5

Target: AgNbp2
Assay: as above
Summary of the method: as §1

Question: How did the “SPOT peptide array binding signal intensity” value turn out when B1 was run?
Answer: ≤ 0

Target: AgRvs167
Assay: as above
Summary of the method: as §1

Question: With B1 as the binder, how does the “SPOT peptide array binding signal intensity” value read?
Answer: 2

Target: AgSho1
Assay: as above
Summary of the method: as §1

Question: For B1, which “SPOT peptide array binding signal intensity” value is on record?
Answer: ≤ 0

Target: AgSla1-D1-D2
Assay: as above
Summary of the method: as §1

Question: For B1, which “SPOT peptide array binding signal intensity” value is on record?
Answer: 71

Target: AgSla1-D3
Assay: as above
Summary of the method: as §1

Question: With B1 as the binder, how does the “SPOT peptide array binding signal intensity” value read?
Answer: 5.5

Target: CaAbp1-D1
Assay: as above
Summary of the method: as §1

Question: B1 was tested. Which “SPOT peptide array binding signal intensity” value did it give?
Answer: 1460

Target: CaAbp1-D2
Assay: as above
Summary of the method: as §1

Question: For B1, which “SPOT peptide array binding signal intensity” value is on record?
Answer: 1380

Target: CaBbc1
Assay: as above
Summary of the method: as §1

Question: With B1 as the binder, how does the “SPOT peptide array binding signal intensity” value read?
Answer: 43.5

Target: CaBem1-D1
Assay: as above
Summary of the method: as §1

Question: B1 was tested. Which “SPOT peptide array binding signal intensity” value did it give?
Answer: ≤ 0

Target: CaBzz1-D1
Assay: as above
Summary of the method: as §1

Question: Which “SPOT peptide array binding signal intensity” value does the source give for B1 here?
Answer: 80.5

Target: CaBzz1-D2
Assay: as above
Summary of the method: as §1

Question: B1 was tested. Which “SPOT peptide array binding signal intensity” value did it give?
Answer: 67.8

Target: CaCyk3
Assay: as above
Summary of the method: as §1

Question: For B1, which “SPOT peptide array binding signal intensity” value is on record?
Answer: 3

Target: CaFus1
Assay: as above
Summary of the method: as §1

Question: Which “SPOT peptide array binding signal intensity” value does the source give for B1 here?
Answer: 44.5

Target: CaHof1
Assay: as above
Summary of the method: as §1

Question: With B1 as the binder, how does the “SPOT peptide array binding signal intensity” value read?
Answer: 2.75

Target: CaHse1
Assay: as above
Summary of the method: as §1

Question: For B1, which “SPOT peptide array binding signal intensity” value is on record?
Answer: 2.75

Target: CaLsb1
Assay: as above
Summary of the method: as §1

Question: B1 was tested. Which “SPOT peptide array binding signal intensity” value did it give?
Answer: ≤ 0

Target: CaLsb4
Assay: as above
Summary of the method: as §1

Question: Which “SPOT peptide array binding signal intensity” value does the source give for B1 here?
Answer: ≤ 0

Target: CaMyo5
Assay: as above
Summary of the method: as §1

Question: For B1, which “SPOT peptide array binding signal intensity” value is on record?
Answer: 2.5

Target: CaNbp2
Assay: as above
Summary of the method: as §1

Question: With B1 as the binder, how does the “SPOT peptide array binding signal intensity” value read?
Answer: 12

Target: CaRvs167
Assay: as above
Summary of the method: as §1

Question: For B1, which “SPOT peptide array binding signal intensity” value is on record?
Answer: 0.833

Target: CaRvs167-3
Assay: as above
Summary of the method: as §1

Question: Which “SPOT peptide array binding signal intensity” value does the source give for B1 here?
Answer: 1.5

Target: CaSho1
Assay: as above
Summary of the method: as §1

Question: With B1 as the binder, how does the “SPOT peptide array binding signal intensity” value read?
Answer: 0.5

Target: CaSla1-D1-D2
Assay: as above
Summary of the method: as §1

Question: How did the “SPOT peptide array binding signal intensity” value turn out when B1 was run?
Answer: 196

Target: CaSla1-D3
Assay: as above
Summary of the method: as §1

Question: Which “SPOT peptide array binding signal intensity” value does the source give for B1 here?
Answer: ≤ 0

Target: ScAbp1
Assay: as above
Summary of the method: as §1

Question: With B1 as the binder, how does the “SPOT peptide array binding signal intensity” value read?
Answer: 556

Target: ScBbc1
Assay: as above
Summary of the method: as §1

Question: With B1 as the binder, how does the “SPOT peptide array binding signal intensity” value read?
Answer: ≤ 0

Target: ScBem1-D1
Assay: as above
Summary of the method: as §1

Question: How did the “SPOT peptide array binding signal intensity” value turn out when B1 was run?
Answer: 6.5

Target: ScBzz1-D1
Assay: as above
Summary of the method: as §1

Question: Which “SPOT peptide array binding signal intensity” value does the source give for B1 here?
Answer: 26

Target: ScBzz1-D2
Assay: as above
Summary of the method: as §1

Question: With B1 as the binder, how does the “SPOT peptide array binding signal intensity” value read?
Answer: 18

Target: ScCyk3
Assay: as above
Summary of the method: as §1

Question: Which “SPOT peptide array binding signal intensity” value does the source give for B1 here?
Answer: ≤ 0

Target: ScFus1
Assay: as above
Summary of the method: as §1

Question: How did the “SPOT peptide array binding signal intensity” value turn out when B1 was run?
Answer: ≤ 0

Target: ScHof1
Assay: as above
Summary of the method: as §1

Question: With B1 as the binder, how does the “SPOT peptide array binding signal intensity” value read?
Answer: 8.5

Target: ScHse1
Assay: as above
Summary of the method: as §1

Question: With B1 as the binder, how does the “SPOT peptide array binding signal intensity” value read?
Answer: 542

Target: ScLsb1
Assay: as above
Summary of the method: as §1

Question: B1 was tested. Which “SPOT peptide array binding signal intensity” value did it give?
Answer: 4.75

Target: ScLsb2
Assay: as above
Summary of the method: as §1

Question: Which “SPOT peptide array binding signal intensity” value does the source give for B1 here?
Answer: ≤ 0

Target: ScLsb3
Assay: as above
Summary of the method: as §1

Question: How did the “SPOT peptide array binding signal intensity” value turn out when B1 was run?
Answer: ≤ 0

Target: ScLsb4
Assay: as above
Summary of the method: as §1

Question: Which “SPOT peptide array binding signal intensity” value does the source give for B1 here?
Answer: ≤ 0

Target: ScMyo3
Assay: as above
Summary of the method: as §1

Question: With B1 as the binder, how does the “SPOT peptide array binding signal intensity” value read?
Answer: 3

Target: ScMyo5
Assay: as above
Summary of the method: as §1

Question: B1 was tested. Which “SPOT peptide array binding signal intensity” value did it give?
Answer: ≤ 0

Target: ScNbp2
Assay: as above
Summary of the method: as §1

Question: How did the “SPOT peptide array binding signal intensity” value turn out when B1 was run?
Answer: 7

Target: ScPex13
Assay: as above
Summary of the method: as §1

Question: For B1, which “SPOT peptide array binding signal intensity” value is on record?
Answer: 1.5

Target: ScRvs167
Assay: as above
Summary of the method: as §1

Question: B1 was tested. Which “SPOT peptide array binding signal intensity” value did it give?
Answer: ≤ 0

Target: ScSho1
Assay: as above
Summary of the method: as §1

Question: With B1 as the binder, how does the “SPOT peptide array binding signal intensity” value read?
Answer: 71

Target: ScSla1-D1-D2
Assay: as above
Summary of the method: as §1

Question: Which “SPOT peptide array binding signal intensity” value does the source give for B1 here?
Answer: 63.5

Target: ScSla1-D3
Assay: as above
Summary of the method: as §1

Question: For B1, which “SPOT peptide array binding signal intensity” value is on record?
Answer: 7

Target: SpAbp1-D1
Assay: as above
Summary of the method: as §1

Question: With B1 as the binder, how does the “SPOT peptide array binding signal intensity” value read?
Answer: 174

Target: SpBbc1
Assay: as above
Summary of the method: as §1

Question: How did the “SPOT peptide array binding signal intensity” value turn out when B1 was run?
Answer: 0.5

Target: SpBzz1-D1
Assay: as above
Summary of the method: as §1

Question: Which “SPOT peptide array binding signal intensity” value does the source give for B1 here?
Answer: 207

Target: SpBzz1-D2
Assay: as above
Summary of the method: as §1

Question: Which “SPOT peptide array binding signal intensity” value does the source give for B1 here?
Answer: ≤ 0

Target: SpCyk3
Assay: as above
Summary of the method: as §1

Question: Which “SPOT peptide array binding signal intensity” value does the source give for B1 here?
Answer: ≤ 0

Target: SpHof1
Assay: as above
Summary of the method: as §1

Question: B1 was tested. Which “SPOT peptide array binding signal intensity” value did it give?
Answer: 27

Target: SpHof1-2
Assay: as above
Summary of the method: as §1

Question: B1 was tested. Which “SPOT peptide array binding signal intensity” value did it give?
Answer: ≤ 0

Target: SpHof1-3
Assay: as above
Summary of the method: as §1

Question: For B1, which “SPOT peptide array binding signal intensity” value is on record?
Answer: 183

Target: SpHse1
Assay: as above
Summary of the method: as §1

Question: With B1 as the binder, how does the “SPOT peptide array binding signal intensity” value read?
Answer: 79

Target: SpLsb1
Assay: as above
Summary of the method: as §1

Question: With B1 as the binder, how does the “SPOT peptide array binding signal intensity” value read?
Answer: 2.5

Target: SpLsb4
Assay: as above
Summary of the method: as §1

Question: Which “SPOT peptide array binding signal intensity” value does the source give for B1 here?
Answer: 12.5

Target: SpMyo1
Assay: as above
Summary of the method: as §1

Question: B1 was tested. Which “SPOT peptide array binding signal intensity” value did it give?
Answer: ≤ 0

Target: SpNbp2
Assay: as above
Summary of the method: as §1

Question: Which “SPOT peptide array binding signal intensity” value does the source give for B1 here?
Answer: 22

Target: SpPex13
Assay: as above
Summary of the method: as §1

Question: How did the “SPOT peptide array binding signal intensity” value turn out when B1 was run?
Answer: ≤ 0

Target: SpRvs167
Assay: as above
Summary of the method: as §1

Question: How did the “SPOT peptide array binding signal intensity” value turn out when B1 was run?
Answer: 2

Target: SpSla1-D1-D2
Assay: as above
Summary of the method: as §1

Question: How did the “SPOT peptide array binding signal intensity” value turn out when B1 was run?
Answer: 3

Target: SpSla1-D3
Assay: as above
Summary of the method: as §1

Question: B1 was tested. Which “SPOT peptide array binding signal intensity” value did it give?
Answer: 2
